Experimental data: PubChem BioAssay (Tox21)
Records with an inconclusive call do not appear. Calls of active or inactive are those of the source. Unless noted, calls come from the whole dose curve; as a rule, active = well fitted curve in the direction sought with a large enough effect in the repeat runs; inconclusive = weak or mixed curves; inactive = no such curve, though single readings can be large; an effect the other way counts as inactive or inconclusive.

What was measured:
[1] = qHTS assay to identify small molecule agonists of the peroxisome proliferator-activated receptor delta (PPARd) signaling pathway - cell viability counter screen (AID 743211); note: nearly all actives have a fitted effect of over 55% in size
In short: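 PPARd-bla HEK293H cells (UAS-beta-lactamase reporter) were treated with compounds for 17 h at 37 C. Viability was then read in the same wells by CellTiter-Glo luminescence after 30 min at room temperature.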

[2] = qHTS assay to identify small molecule antagonists of the peroxisome proliferator-activated receptor delta (PPARd) signaling pathway - cell viability counter screen (AID 743213); note: nearly all actives have a fitted effect of over 50% in size
In short: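 In this counter screen, HEK293H cells carrying a UAS-beta-lactamase reporter are co-treated with test compounds and 300 nM L165041 (final) for 17 h at 37 C; cell viability is quantified by CellTiter-Glo luminescence.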

[3] = target: Peroxisome proliferator-activated receptor delta (Homo sapiens) (UniProt Q03181); experiment: qHTS assay to identify small molecule antagonists of the peroxisome proliferator-activated receptor delta (PPARd) signaling pathway (AID 743215; active = well fitted inhibition curve with a large enough effect in the signal ratio in the repeat runs, not every such curve was filed as active; the % refers to the signal ratio;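 note: cells stimulated with agonist L165041 at 300 nM final during compound exposure; series mostly up to about 62 µM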)
In short: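 Read-out is beta-lactamase FRET fluorescence, measured 2 h after substrate addition at room temperature. Beforehand, UAS-bla HEK293H cells carrying the PPARd reporter were exposed to compounds with L165041 at 300 nM final for 17 h at 37 C.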

[4] = qHTS assay to identify small molecule antagonists of the farnesoid-X-receptor (FXR) signaling pathway - cell viability counter screen (AID 743221; active = well fitted cell-killing curve with a large enough effect in the repeat runs, not every such curve was filed as active; note: nearly all actives have a fitted effect of over 50% in size)
In short: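 FXR-UAS-bla HEK 293T cells were treated with test compounds plus chenodeoxycholic acid (50 uM final) for 16 h at 37 C. Cell viability in the same wells was then read as CellTiter-Glo luminescence after 30 min at room temperature.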

[5] = target: Vitamin D3 receptor (Homo sapiens) (UniProt P11473); experiment: qHTS assay to identify small molecule agonists of the vitamin D receptor (VDR) signaling pathway (AID 743222; calls by dose curve)
In short: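 VDR-bla cells, 2,000/well; 4 h preincubation 37C; cpd (DMSO) 16 h; LiveBLAzer B/G substrate 2 h RT; fluorescence intensity read.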

[6] = target: Vitamin D3 receptor (Homo sapiens) (UniProt P11473); experiment: qHTS assay to identify small molecule antagonists of the vitamin D receptor (VDR) signaling pathway (AID 743223; active = well fitted inhibition curve with a large enough effect in the signal ratio in the repeat runs, not every such curve was filed as active; the % refers to the signal ratio)
In short: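 VDR-bla cells were plated, incubated 4 h at 37C, then given compound and 1alpha,25-dihydroxyvitamin D3 (3 nM final). After 16 h at 37C, LiveBLAzer B/G FRET substrate was added for 2 h at room temperature and fluorescence read.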

[7] = qHTS assay to identify small molecule agonists of the vitamin D receptor (VDR) signaling pathway - cell viability counter screen (AID 743224); note: series mostly up to about 63 µM; nearly all actives have a fitted effect of over 50% in size
In short: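 Luminescence from CellTiter-Glo, read after 30 min at room temperature, reports viability of VDR-bla cells treated with compounds for 16 h at 37C in the wells used for the beta-lactamase FRET read.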

[8] = qHTS assay to identify small molecule antagonists of the vitamin D receptor (VDR) signaling pathway - cell viability counter screen (AID 743225); note: nearly all actives have a fitted effect of over 50% in size
In short: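 VDR-bla HEK 293T cells, 4 h pre-incubation at 37C, then compound plus 1-alpha,25-dihydroxyvitamin D3 (3 nM final) for 16 h. After the beta-lactamase FRET read, CellTiter-Glo was added to the same wells; luminescence after 30 min at room temperature.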

[9] = qHTS assay to identify small molecule agonists of the NFkB signaling pathway (AID 1159509; active = well fitted curve in the direction sought with a large enough effect in the signal ratio in the repeat runs, not every such curve was filed as active; the % refers to the signal ratio; note: series mostly up to about 61 µM)
In short: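 After overnight attachment, reporter cells received test compounds, DMSO or positive controls and were incubated 5 hr at 37 C. FRET substrate was then added for 1.5 hr at room temperature before dual-emission fluorescence reading.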

[10] = qHTS assay to identify small molecule agonists of the NFkB signaling pathway - cell viability counter screen (AID 1159515; calls by dose curve; note: series mostly up to about 61 µM; nearly all actives have a fitted effect of over 55% in size)
In short: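 Luminescence from CellTiter-Glo (30 min, room temperature) gives viability, measured in the same wells as the beta-lactamase reporter read. Cells were NFkB-bla ME-180, 2,000 per well, treated 5 hr with compounds.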

[11] = qHTS assay to identify small molecule agonists of the endoplasmic reticulum stress response signaling pathway (AID 1159516; active = well fitted activation curve with a large enough effect in the signal ratio in the repeat runs, not every such curve was filed as active; the % refers to the signal ratio)
In short: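 Read-out is beta-lactamase cleavage of a FRET substrate (405 nm excitation; 460 and 530 nm emissions) in ESRE-bla HeLa cells after a 5 hr compound exposure at 37 C. Substrate incubation ran 2 hr at room temperature.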

[12] = qHTS assay to identify small molecule agonists of the endoplasmic reticulum stress response signaling pathway - cell viability counter screen (AID 1159517; calls by dose curve)
In short: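 Counter-screen wells were identical to the reporter wells. Cells were plated at 1,500 per well and dosed for 5 hr, then read for luminescence 30 min after CellTiter-Glo addition.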

[13] = qHTS assay to identify small molecule antagonists of the retinoid-related orphan receptor gamma (ROR-gamma) signaling pathway - cell viability counter screen (AID 1159520); note: nearly all actives have a fitted effect of over 50% in size
In short: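 Tet-on ROR gamma CHO cells were given compounds for 2 hr, then doxycycline hyclate at 1 uM final, and incubated 16 hr at 37 C. Viability was measured as ATP content by CellTiter-Glo luminescence.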

[14] = target: Nuclear receptor ROR-gamma (Homo sapiens) (UniProt P51449); experiment: qHTS assay to identify small molecule antagonists of the retinoid-related orphan receptor gamma (ROR-gamma) signaling pathway (AID 1159521)
In short: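 Tet-on RORγ CHO cells carrying a ROR response element–luciferase reporter were pretreated with compounds for 2 h, then induced with 1 uM (final) doxycycline hyclate for 16 h at 37 C. Antagonism was read as decreased ONE-Glo luminescence.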

[15] = qHTS assay to identify small molecule agonists of the AP-1 signaling pathway - cell viability counter screen (AID 1159525; calls by dose curve; note: nearly all actives have a fitted effect of over 55% in size)
In short: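 AP-1-bla ME-180 cells in Opti-MEM with 0.5% dialyzed FBS, compound exposure 5 h at 37 C in 15-point titration. Viability read in the same wells as ATP content by CellTiter-Glo luminescence, normalised to tetra-n-octylammonium bromide and DMSO controls.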

[16] = qHTS assay to identify small molecule agonists of the AP-1 signaling pathway (AID 1159526; calls by dose curve)
[17] = target: Peroxisome proliferator-activated receptor delta (Homo sapiens) (UniProt Q03181); experiment: qHTS assay to identify small molecule agonists of the peroxisome proliferator-activated receptor delta (PPARd) signaling pathway (AID 743212; calls by dose curve)
In short: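 Quantitative high-throughput agonist screen in a HEK293H beta-lactamase reporter line under UAS control. Compounds in DMSO, at 37 C. Fluorescence read after 2 h with FRET substrate at room temperature.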

[18] = qHTS assay to identify small molecule agonists of the farnesoid-X-receptor (FXR) signaling pathway - cell viability counter screen (AID 743218); note: nearly all actives have a fitted effect of over 45% in size
In short: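 HEK 293T FXR-bla cells; 5 h pre-incubation, 16 h compound exposure at 37 C; LiveBLAzer substrate 2 h RT, then CellTiter-Glo 30 min RT, luminescence.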

[19] = target: Bile acid receptor (Homo sapiens) (UniProt Q96RI1); experiment: qHTS assay to identify small molecule agonists of the farnesoid-X-receptor (FXR) signaling pathway (AID 743220; active = well fitted activation curve with a large enough effect in the signal ratio in the repeat runs, not every such curve was filed as active; the % refers to the signal ratio)
In short: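 Beta-lactamase reporter under UAS control in GeneBLAzer FXR HEK 293T cells (5000/well) measured with LiveBLAzer FRET substrate after 2 h at room temperature. Compound exposure lasted 16 h at 37C.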

[20] = target: Bile acid receptor (Homo sapiens) (UniProt Q96RI1); experiment: qHTS assay to identify small molecule antagonists of the farnesoid-X-receptor (FXR) signaling pathway (AID 743217; active = well fitted inhibition curve with a large enough effect in the signal ratio in the repeat runs, not every such curve was filed as active; the % refers to the signal ratio)
In short: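 HEK 293T FXR-UAS-bla, 5000 cells/well; compound + CDCA 50 uM final; 16 h, 37 °C; B/G FRET substrate 2 h RT; fluorescence.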

Measured: Potency

Peroxisome proliferator-activated receptor delta (Homo sapiens), sequence (Q03181 whole entry, looked up): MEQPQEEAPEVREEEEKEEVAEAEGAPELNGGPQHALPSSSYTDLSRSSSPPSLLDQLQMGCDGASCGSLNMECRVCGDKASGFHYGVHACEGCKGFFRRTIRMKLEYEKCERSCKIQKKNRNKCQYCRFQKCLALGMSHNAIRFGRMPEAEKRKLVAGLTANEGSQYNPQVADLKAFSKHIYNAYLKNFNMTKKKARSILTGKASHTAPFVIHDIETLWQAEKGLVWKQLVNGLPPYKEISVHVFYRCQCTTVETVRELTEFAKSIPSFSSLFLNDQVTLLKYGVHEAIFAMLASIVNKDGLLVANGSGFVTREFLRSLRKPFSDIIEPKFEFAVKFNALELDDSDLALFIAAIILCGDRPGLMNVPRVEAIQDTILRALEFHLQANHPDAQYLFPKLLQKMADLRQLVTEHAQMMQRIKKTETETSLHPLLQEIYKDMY
Vitamin D3 receptor (Homo sapiens), sequence (P11473 whole entry, looked up): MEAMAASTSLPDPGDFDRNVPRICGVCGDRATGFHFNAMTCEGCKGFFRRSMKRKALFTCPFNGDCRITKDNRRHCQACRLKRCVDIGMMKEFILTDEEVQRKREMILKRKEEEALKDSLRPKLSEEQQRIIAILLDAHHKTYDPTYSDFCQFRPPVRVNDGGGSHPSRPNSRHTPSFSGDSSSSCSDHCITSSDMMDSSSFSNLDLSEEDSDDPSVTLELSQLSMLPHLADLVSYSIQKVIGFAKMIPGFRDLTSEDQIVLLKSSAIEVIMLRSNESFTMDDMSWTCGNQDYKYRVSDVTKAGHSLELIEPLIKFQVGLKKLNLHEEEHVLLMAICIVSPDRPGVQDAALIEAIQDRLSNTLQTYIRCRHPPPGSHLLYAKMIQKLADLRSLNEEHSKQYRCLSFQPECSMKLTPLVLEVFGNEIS
Bile acid receptor (Homo sapiens), sequence (Q96RI1 whole entry, looked up): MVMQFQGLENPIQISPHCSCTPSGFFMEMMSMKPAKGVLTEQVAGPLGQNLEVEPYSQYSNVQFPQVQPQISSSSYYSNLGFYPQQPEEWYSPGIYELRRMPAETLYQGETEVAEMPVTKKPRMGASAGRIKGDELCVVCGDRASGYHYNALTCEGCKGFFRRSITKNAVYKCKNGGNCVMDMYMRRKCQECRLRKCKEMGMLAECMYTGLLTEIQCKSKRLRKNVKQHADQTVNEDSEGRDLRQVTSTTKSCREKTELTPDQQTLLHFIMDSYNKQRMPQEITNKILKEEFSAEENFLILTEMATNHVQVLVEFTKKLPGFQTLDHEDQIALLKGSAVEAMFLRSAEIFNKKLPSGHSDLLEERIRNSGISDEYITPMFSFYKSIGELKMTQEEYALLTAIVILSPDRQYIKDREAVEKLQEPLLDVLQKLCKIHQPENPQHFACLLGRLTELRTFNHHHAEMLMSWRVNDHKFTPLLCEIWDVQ

C=C(C)C1CCC(C)(O)CC1 (stereo unspecified)
not listed: [17] | [18] | [19] | [20]
inactive: all other assays above

C=C(C)C(=O)OCCN(CC)CC
not listed: [2] | [7] | [8] | [19] | [20]
inactive: all other assays above

Cc1cccc(C)c1NC(=O)c1ccccc1C(=O)O
not listed: [3] | [8] | [17] | [18] | [19] | [20]
inactive: all other assays above

COc1ccc(OC)c(Cl)c1
not listed: [1] | [5] | [6] | [8] | [18] | [19] | [20]
inactive: all other assays above

O=C(OCC(O)CO)c1ccccc1Nc1ccnc2c(C(F)(F)F)cccc12 (stereo unspecified)
not listed: [3] | [17] | [20]
inactive: all other assays above

COP(=O)(OC)OC(c1ccc(Cl)cc1)P(=O)(OC)OC (stereo unspecified)
not listed: [1] | [7] | [19] | [20]
inactive: all other assays above

BrCc1cccc(Oc2ccccc2)c1
not listed: [1] | [17] | [19] | [20]
inactive: all other assays above

CC(C)(C)c1cc(CCC(=O)NN)cc(C(C)(C)C)c1O
not listed: [3] | [8] | [18] | [19] | [20]
inactive: all other assays above

C=C(C)C(=O)OCc1ccccc1
not listed: [1] | [3]
inactive: all other assays above

CCCOC(OCCC)OCCC
not listed: [2]
inactive: all other assays above

COc1ccc(C2CNC(=O)C2)cc1OC1CCCC1 (stereo unspecified)
not listed: [13] | [19] | [20]
inactive: all other assays above

OCCN(CCO)c1cccc(Cl)c1
not listed: [3] | [6] | [15] | [19] | [20]
inactive: all other assays above

CNC(=O)[C@H]1O[C@@H](n2cnc3c(NCc4cc(Cl)ccc4OCc4cc(C)no4)ncnc32)[C@H](O)[C@@H]1N
not listed: [1] | [8] | [13]
inactive: all other assays above

CCCCCCCCC1CCC(=O)O1 (stereo unspecified)
not listed: [6] | [7] | [12] | [18]
inactive: all other assays above

CC(=O)OC(C)OC(=O)C(C)c1ccc(-c2ccccc2)c(F)c1 (stereo unspecified)
not listed: [1] | [6] | [15] | [17] | [18]
inactive: all other assays above

O=C(OCC(COC(=O)c1cccnc1)(COC(=O)c1cccnc1)COC(=O)c1cccnc1)c1cccnc1
not listed: [5] | [7] | [15] | [19] | [20]
inactive: all other assays above

CC(CC=O)CCCC(C)(C)O (stereo unspecified)
not listed: [2] | [6] | [7] | [15] | [19] | [20]
inactive: all other assays above

CC(=C(CCOC(=O)C(C)C)SSC(CCOC(=O)C(C)C)=C(C)N(C=O)Cc1cnc(C)nc1N)N(C=O)Cc1cnc(C)nc1N
not listed: [1] | [15]
inactive: all other assays above

O=S(=O)(O)CCN1CCN(CCO)CC1
not listed: [3] | [4] | [7] | [13] | [15] | [17]
inactive: all other assays above

Cc1ccc2ccc(Cl)cc2n1
not listed: [15] | [19] | [20]
inactive: all other assays above

COc1cc(NS(=O)(=O)c2ccc(N)cc2)nc(OC)n1
not listed: [13] | [19] | [20]
inactive: all other assays above

BrCCCCCBr
not listed: [7] | [12] | [18]
inactive: all other assays above

Cc1cc(NC(=O)C2=C(O)c3ccccc3S(=O)(=O)N2C)no1
not listed: [6] | [12] | [18] | [19] | [20]
inactive: all other assays above

CCOC(=O)CC(=O)c1ccccc1
not listed: [15] | [19] | [20]
inactive: all other assays above

O=C1c2ccccc2C(=O)c2cc(S(=O)(=O)O)ccc21
not listed: [13] | [18] | [19] | [20]
inactive: all other assays above

On1nnc2ccccc21
not listed: [2] | [3] | [4] | [15] | [17] | [18] | [19] | [20]
inactive: all other assays above

NNc1nnc(NN)c2ccccc12
not listed: [5] | [8] | [13] | [18]
inactive: all other assays above

CC(C(=O)O)c1ccc2c(c1)CC(=O)c1ccccc1S2 (stereo unspecified)
not listed: [5] | [6] | [12] | [17] | [19] | [20]
inactive: all other assays above
